Target: EMILIN2
Assay: pooled miR-30 sensor sort-seq; sequence = guide strand
Details: shRNA
Further: reference of the scale not given here.

| Sequence | sensor-assay potency score (higher = more potent) |
| --- | --- |
| TTGAACTTTGTCCTTCAGGTGG | -0.378 |
| TTCCATTACATACAAACCGAAT | -1.63 |
| TAGAGTTTTTACAACTATCTAT | -0.151 |
| TATTCCAGGAACTCTCTCCTGT | 0.252 |
| AACAACTTGAACTTTGTCCTTC | 0.591 |
| TTTAATTCCATCATGACCCGTT | 0.891 |

Target: EMP1
Assay: as above
Details: shRNA

| Sequence | sensor-assay potency score (higher = more potent) |
| --- | --- |
| ATAATAACAGTAGCGATGTGGA | -0.819 |
| AATGGTGCTAACAAATAGCATA | -1.39 |
| ATAATGACTAGTGTAGATGGAC | -0.252 |
| TTCACTGGCATATGACAGGCTG | -0.108 |
| TTGGAAACCAACCAGACATTGG | -0.971 |
| TATTGGAAACCAACCAGACATT | -1.22 |
| TTCGCATAATGACTAGTGTAGA | -1.4 |
| ATAGCCGTGGTGATACTGCGTT | -0.125 |
| AATAGCATAATAACAGTAGCGA | 0.0884 |
| ACCGTATTGGAAACCAACCAGA | -1.97 |
| TAGCATAATAACAGTAGCGATG | -1.5 |
| ATTCGCATAATGACTAGTGTAG | -0.191 |
| TTGAGGGCATCTTCACTGGCAT | -0.461 |
| TCACTGGCATATGACAGGCTGT | -1.18 |
| ATCTACCGTATTGGAAACCAAC | -1.95 |
| TTTTTCCAAAGACCTACTGATG | -1.45 |
| TACTGATGCATCTACCGTATTG | -1.81 |
| TAGTGTAGATGGACACCCCCAC | -0.261 |
| TACAGTTTTTCCAAAGACCTAC | -0.739 |
| TAGCCGTGGTGATACTGCGTTC | -1.37 |
| ATAGCATAATAACAGTAGCGAT | -1.69 |
| TACCGTATTGGAAACCAACCAG | -0.163 |
| TGATGCATCTACCGTATTGGAA | -0.931 |

Target: ENAM
Assay: as above
Details: shRNA

| Sequence | sensor-assay potency score (higher = more potent) |
| --- | --- |
| TACTGTTGAGAGTTTCTCCAGG | 0.393 |
| TAAATTGTTCCTCAGTAGCTAA | -0.863 |
| TTGAACTTGTTGATTTCTGTAA | 0.247 |
| TAGTCTTGTAGAGCTAGTGGAT | -0.371 |
| TTATTTGTTCTTTTGGACCCAG | 0.0187 |
| TTGAGCTTCCTCTTCGGGCTGA | 1.2 |
| TTTAGGAGGATCTTCTTCTTTG | -0.209 |
| TGAAATACCACTGTCTTCCTGA | 0.779 |
| TTCTTTATAGAACATGGTGTGT | -0.573 |
| TAGAGCTAGTGGATTGTCCTTG | 0.779 |
| TATAATTTGATTTATTAACTTC | -0.315 |
